Each structure is given as a SMILES string. About 83,000 compounds went through this panel and 20% of them were active in at least one assay; those are over-represented in the sample as a whole.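 The test compound was applied at a single concentration to cells in 96-well plates for 48 hours, and percent growth was recorded.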 A number with no mark means an inactive call. Active and inactive are the calls of the source. How the source made its calls: active means growth percent below 10; inactive means the rest.

The subject of this test is HL-60(TB) leukemia. The test is described as follows: NCI-60 one-dose screen, 48 h (100 = growth as untreated, 0 = no growth, -100 = all killed). The conditions noted are these: 10 µM unless noted.
Take `O=C(/C=C/c1ccccc1)c1cccc(OCCCOc2cccc(C(=O)/C=C/c3ccccc3)c2)c1`: the growth is 82.3%. Take `O=C(O)c1ccc(=O)[nH]n1`: the growth was 111%.

Regarding `COc1cccc(CC(C)=C(c2ccc(OCCN(C)C)cc2)c2ccc(OCCN(C)C)cc2)c1`, the growth was -62.5% (active). Consider `O=C1CSC(c2ccccc2Cl)N1c1nnc(Cn2cnnc2)o1` (centres undefined), for which the growth was -17.3% (active). With `CC1(C)CCCN1CCCN1c2ccccc2Sc2ccc(Cl)cc21` the figure was 46%; with `CC(=O)OC[C@]12CCC(C)(C)C[C@H]1[C@@]1(O)[C@H](O)C[C@@H]3[C@@]4(C)CCCNC(C)(C)[C@@H]4CC[C@@]3(C)[C@]1(C)CC2`, 105%.

As to `OC(Cc1cccnc1)c1ccccc1` (centres undefined), the growth was 64.3%. Take `C=C(C)[C@@H]1CC[C@]2(CO)CC[C@]3(C)[C@H](CC[C@@H]4[C@@]5(C)C=C(C#N)C(=O)C(C)(C)[C@@H]5CC[C@]43C)[C@@H]12`: the growth is -26.1% (active). With `CCCCCC(/C=N\NC(=S)N/N=C/C(=C/c1ccccc1)CCCCC)=C\c1ccccc1` the figure was 68.8%; with `CC[Si](CC)(CC)OC1[C@@H](O[Si](CC)(CC)CC)[C@@H](CNC(=O)NC)O[C@H]1n1cnc2c(NC(=O)Nc3ccccc3)ncnc21` (some centres undefined), -39.6% (active); with `COc1ccc(C2CC(c3cccc(OC)c3)=NN2C(=O)c2cc(OC)c(OC)c(OC)c2)cc1` (centres undefined), -44.1% (active).

Regarding `OCCCCCCNc1ncnc2cc(Cl)ccc12`, the growth was 88.9%. With `CCOC(=O)CC(S(=O)(=O)c1ccccc1)S(=O)(=O)c1ccccc1` the figure was 67.9%. With `Cc1nn(-c2ccccc2)c2nc(C)n(-c3ccc(Br)cc3)c(=O)c12` the figure was -5.26% (active); with `Nc1c(C(=O)Nc2ccncc2)sc2nc3c(cc12)CCCCCC3`, 67.1%. Next, `Cc1ccc(F)c(NC(=O)Nc2ccc(-c3cccc4[nH]nc(N)c34)cc2)c1`: 7.97% (active); `COc1ccc(-c2cc(-c3cc(OC)ccc3OC)[nH]c(=O)c2C#N)cc1`: 18.1%; `c1ccc2c(c1)Oc1cccnc1-n1nccc1-2`: 101%. With `CC(=O)/C(=C\c1c(-c2ccccc2)[nH]c2ccccc12)S(C)(=O)=O`, the growth is -55.2% (active). Take `Cn1cc(-c2csc(-c3cn(CCCN4CCCCC4)c4ccc(F)cc34)n2)c2cccnc21`: the growth was 56.3%. Next, `COc1cc(N=C2C(=O)N(Cc3ccccc3)c3ccccc32)cc(OC)c1OC`: 69.9%.

For `COc1ccc2nc(NC(=O)CSc3nnc4n3S(=O)(=O)c3ccccc3N4C)sc2c1`, the growth was 53.8%. `C[C@@H](c1ccc2c(c1)[nH]c1ccc(Cl)cc12)c1nc2ccccc2[nH]1`: the growth is 91.3%. With `CCCCN(CCCC)CCCCCCCCCCO` the figure was 95.1%; with `Nc1c(O)c(S(=O)(=O)O)c(O)c2c1C(=O)c1ccccc1C2=O`, -8.61% (active); with `O=C(Cn1c(=O)ccn(CCCCCCCCOc2ccc(Br)cc2)c1=O)Nc1ccc(Oc2ccc(Cl)cc2)cc1`, 48.7%. `N#CC(C#N)=C1NC(c2ccccc2)=C(c2ccccc2)C(c2ccccc2Cl)=C1C#N`: the growth was 79.2%. With `COc1cc2cc(Oc3ccc(NC(=O)Nc4ccc(Cl)c(C(F)(F)F)c4)cc3)c(C)nc2cc1OCCN1CCCCC1`, the growth was 30.5%. For `Cc1ccc2c(c1)sc(-c1ccc(N(C)C)cc1)[n+]2C`, the growth is -45.4% (active).

Values taken from PubChem BioAssay (NCI).
